The text below walks through data of PubChem BioAssay (Tox21).

Inconclusive results are not listed. Values without a mark were called inactive. Activity calls are given as the source filed them. Calls come from the whole dose curve; as a rule, active = well fitted cell-killing curve with a large enough effect in the repeat runs; inconclusive = weak or mixed curves, or effect the other way; inactive = flat fitted curve, though single readings scatter.
% is set by controls: 0 for no effect and ±100 for the full control effect; potency is the fitted concentration of half-maximal effect.

The test is described as follows: cAMP Responsive Elements (CRE) small molecule antagonists, cell-based qHTS assay: qHTS cell viability counter screen (AID 2060913). Note: nearly all actives have a fitted effect of over 40% in size. To be noted: CRE-bla HEK293T viability, CellTiter-Glo luminescence, 5 h; series mostly up to 92.4 µM; viability change, negative = cytotoxic: at the top concentration. The essentials:
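Cytotoxicity read in the same wells as the CRE-bla HEK293T antagonist assay: after 3 h compound with 0.25 uM NKH477 final and 2 h beta-lactamase substrate, CellTiter-Glo luminescence measured.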
A general note: Quantitative high-throughput screening tests each substance at several concentrations.
For the compound `Cc1ccc2c(c1)C(=O)c1ccccc1C2=O`, the “viability change, negative = cytotoxic” value is -6.27%.

As to `COC(=O)C(c1ccccc1Cl)N1CCc2sccc2C1` (configuration not stated), the “viability change, negative = cytotoxic” value was 0.0696% [at 42.5 µM].

As to `Clc1cccc(C(c2ccc3nc[nH]c3c2)n2ccnc2)c1` (configuration not stated), the “viability change, negative = cytotoxic” value was 0.153% [at 42.5 µM].

For `CCN1CCc2nc(N)oc2CC1`, the “viability change, negative = cytotoxic” value was 0.0873% [at 42.5 µM].

Take `COC(=O)C1=C(C)NC(C)=C(C(=O)OC)C1c1ccccc1[N+](=O)[O-]`: the Potency result was “inactive”.

In the case of `Oc1ccc(C2(c3ccc(O)c(C4CCCCC4)c3)CCCCC2)cc1C1CCCCC1`, the Potency is 43.3 µM (active).

As to `O=C1C=CC(=O)N1c1ccc(Cc2ccc(N3C(=O)C=CC3=O)cc2)cc1`, the Potency is 54.5 µM (active).

With `CC1(C)S[C@@H]2[C@H](NC(=O)C(C(=O)O)c3ccccc3)C(=O)N2[C@H]1C(=O)O` (some centres not stated), the “viability change, negative = cytotoxic” value was -0.289% [at 42.5 µM].

In the case of `CCCCCCCCO`, the Potency entry was “inactive”.

With `CCCc1ncc(C(=O)O)s1`, the “viability change, negative = cytotoxic” value is 10.4% [at 42.5 µM].

With `N[C@H](Cc1c[nH]c2ccccc12)C(=O)O`, the Potency result was “inactive”.

`CCCCCCCCC(=O)Cl`: the “viability change, negative = cytotoxic” value is -21.7%.

Regarding `CC(C)(C)c1ccc(C(=O)O)cc1`, the “viability change, negative = cytotoxic” value is 2.85%.

With `CCCCCCCCN`, the “viability change, negative = cytotoxic” value is -4.61%.

`Cc1c(Cl)cccc1Nc1ccccc1C(=O)O`: the “viability change, negative = cytotoxic” value is 6.17% [at 42.5 µM].

Consider `C1CCSC1`, for which the “viability change, negative = cytotoxic” value was -22.8%.

For the compound `CCCC(CC)CCCCCCCN` (configuration not stated), the “viability change, negative = cytotoxic” value is -18.6%.

With `CC(=O)OCC(=O)[C@@]1(O)CC[C@H]2[C@@H]3CCC4=CC(=O)C=C[C@]4(C)[C@H]3[C@@H](O)C[C@@]21C`, the “viability change, negative = cytotoxic” value is -0.345% [at 42.5 µM].

In the case of `COc1c(C)c2c(c(O)c1C/C=C(\C)CCC(=O)O)C(=O)OC2`, the “viability change, negative = cytotoxic” value is 2.16% [at 42.5 µM].

With `CC(=O)CCc1ccc(O)cc1`, the “viability change, negative = cytotoxic” value was 4.74%.

Turning to `Cc1oc(=O)oc1COC(=O)[C@@H]1N2C(=O)[C@@H](NC(=O)[C@H](N)c3ccccc3)[C@H]2SC1(C)C`, the “viability change, negative = cytotoxic” value was -0.337% [at 42.5 µM].

On to `Cc1cn([C@@H]2O[C@H](CO)[C@@H](O)[C@@H]2F)c(=O)[nH]c1=O`, for which the “viability change, negative = cytotoxic” value is -1.86% [at 42.5 µM].
